Measured values as given in PubChem BioAssay AID1159580 (chemical genetic matrix, 2015).
Among all 5,500 compounds or so, about 2,000 (36%) were called active. Inconclusive results (about 18%) are left out. No stated cut-off is given here; in the data, active means normalized growth mostly below about 0.91 (no sharp cut-off); inconclusive means no clear call, values can overlap the other calls; inactive means mostly above about 0.92. This is one part of the list.

Assay: chemical genetic growth profiling, strain panel (AID 1159580);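 further: tested at 20 µM; growth read once vehicle control cultures reached saturation at 30 °C; 1 = growth at the plate median or of vehicle wells; lower values mean less growth of the strain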
Conditions: growth OD

Measured: normalized growth

Cc1cc(C)nc(NS(=O)(=O)c2ccc(N)cc2)n1
inactive: S. cerevisiae deletion strains, locus YJR066W, strain TOR1, active compounds read low 0.929 | S. cerevisiae deletion strains, locus YJR075W, strain HOC1, active compounds read low 0.98 | S. cerevisiae deletion strains, locus YKL009W, strain mrt4, active compounds read low 0.961 | S. cerevisiae deletion strains, locus YKL068W, active compounds read low 0.982 | S. cerevisiae deletion strains, locus YKL085W, strain MDH1 (second series), active compounds read low 0.971 | S. cerevisiae deletion strains, locus YKL085W, strain MDH1, active compounds read low 0.971 | S. cerevisiae deletion strains, locus YKL160W, strain elf1, active compounds read low 1 | S. cerevisiae deletion strains, locus YKL190W, strain CNB1, active compounds read low 1 | S. cerevisiae deletion strains, locus YKR001C, strain vps1, active compounds read low 0.98 | S. cerevisiae deletion strains, locus YKR026C, strain gcn3, active compounds read low 0.985 | S. cerevisiae deletion strains, locus YKR091W, strain srl3, active compounds read low 0.958 | S. cerevisiae deletion strains, locus YLL001W, strain dnm1, active compounds read low 1.03 | S. cerevisiae deletion strains, locus YLL026W, active compounds read low 0.993 | S. cerevisiae deletion strains, locus YLL041C, strain sdh2, active compounds read low 0.975 | S. cerevisiae deletion strains, locus YLR027C, strain aat2, active compounds read low 0.985 | S. cerevisiae deletion strains, locus YLR039C, strain RIC1, active compounds read low 0.981 | S. cerevisiae deletion strains, locus YLR058C, strain SHM2, active compounds read low 0.986 | S. cerevisiae deletion strains, locus YLR102C, strain apc9, active compounds read low 0.984 | S. cerevisiae deletion strains, locus YLR113W, strain HOG1, active compounds read low 0.975 | S. cerevisiae deletion strains, locus YLR221C, strain rsa3, active compounds read low 0.958 | S. cerevisiae deletion strains, locus YLR258W, strain gsy2, active compounds read low 0.977 | S. cerevisiae deletion strains, locus YLR262C, strain YPT6 (second series), active compounds read low 0.972 | S. cerevisiae deletion strains, locus YLR262C, strain YPT6, active compounds read low 0.986 | S. cerevisiae deletion strains, locus YLR268W, strain sec22, active compounds read low 0.952 | S. cerevisiae deletion strains, locus YLR320W, strain mms22, active compounds read low 0.957 | S. cerevisiae deletion strains, locus YLR330W, strain CHS5, active compounds read low 0.988 | S. cerevisiae deletion strains, locus YLR342W, strain FKS1 (second series), active compounds read low 0.999 | S. cerevisiae deletion strains, locus YLR342W, strain FKS1, active compounds read low 0.996 | S. cerevisiae deletion strains, locus YLR357W, strain rsc2, active compounds read low 0.975 | S. cerevisiae deletion strains, locus YLR370C, strain arc18, active compounds read low 0.984 | S. cerevisiae deletion strains, locus YLR371W, strain rom2, active compounds read low 0.961 | S. cerevisiae deletion strains, locus YLR384C, strain iki3, active compounds read low 0.985 | S. cerevisiae deletion strains, locus YLR418C, strain cdc73, active compounds read low 1.02 | S. cerevisiae deletion strains, locus YML016C, strain PPZ1, active compounds read low 0.995 | S. cerevisiae deletion strains, locus YML032C, strain rad52, active compounds read low 0.98 | S. cerevisiae deletion strains, locus YML120C, strain ndi1, active compounds read low 0.976 | S. cerevisiae deletion strains, locus YML124C, strain tub3, active compounds read low 0.981 | S. cerevisiae deletion strains, locus YMR058W, strain fet3, active compounds read low 0.986 | S. cerevisiae deletion strains, locus YMR078C, strain ctf18, active compounds read low 0.98 | S. cerevisiae deletion strains, locus YMR125W, strain sto1, active compounds read low 0.947 | S. cerevisiae deletion strains, locus YMR129W, active compounds read low 0.974 | S. cerevisiae deletion strains, locus YMR205C, strain PFK2, active compounds read low 0.988 | S. cerevisiae deletion strains, locus YMR223W, strain ubp8, active compounds read low 1.02 | S. cerevisiae deletion strains, locus YMR231W, strain pep5, active compounds read low 1.02 | S. cerevisiae deletion strains, locus YMR307W, strain GAS1, active compounds read low 1.02 | S. cerevisiae deletion strains, locus YNL067W, strain RPL9B, active compounds read low 0.996 | S. cerevisiae deletion strains, locus YNL071W, strain lat1, active compounds read low 0.973 | S. cerevisiae deletion strains, locus YNL128W, strain TEP1, active compounds read low 0.97 | S. cerevisiae deletion strains, locus YNL183C, strain NPR1, active compounds read low 0.967 | S. cerevisiae deletion strains, locus YNL209W, strain ssb2, active compounds read low 0.975 | S. cerevisiae deletion strains, locus YNL233W, strain BNI4, active compounds read low 0.997 | S. cerevisiae deletion strains, locus YNL248C, strain rpa49, active compounds read low 0.909 | S. cerevisiae deletion strains, locus YNL250W, strain rad50, active compounds read low 0.986 | S. cerevisiae deletion strains, locus YNL271C, strain bni1, active compounds read low 0.993 | S. cerevisiae deletion strains, locus YNL298W, strain CLA4, active compounds read low 0.963 | S. cerevisiae deletion strains, locus YNL307C, strain MCK1, active compounds read low 0.978 | S. cerevisiae deletion strains, locus YNL322C, strain KRE1 (second series), active compounds read low 0.971 | S. cerevisiae deletion strains, locus YNL322C, strain KRE1, active compounds read low 0.997 | S. cerevisiae deletion strains, locus YNR049C, strain mso1, active compounds read low 0.963 | S. cerevisiae deletion strains, locus YNR052C, strain pop2, active compounds read low 0.97 | S. cerevisiae deletion strains, locus YOL006C, strain TOP1, active compounds read low 1.07 | S. cerevisiae deletion strains, locus YOL012C, strain htz1 1.13 | S. cerevisiae deletion strains, locus YOL147C, strain pex11, active compounds read low 0.991 | S. cerevisiae deletion strains, locus YOR001W, strain rrp6, active compounds read low 1 | S. cerevisiae deletion strains, locus YOR061W, strain CKA2, active compounds read low 1 | S. cerevisiae deletion strains, locus YOR069W, strain VPS5, active compounds read low 0.988 | S. cerevisiae deletion strains, locus YOR070C, strain gyp1, active compounds read low 0.98 | S. cerevisiae deletion strains, locus YOR080W, strain dia2, active compounds read low 0.983 | S. cerevisiae deletion strains, locus YOR083W, strain WHI5, active compounds read low 0.983 | S. cerevisiae deletion strains, locus YOR106W, strain vam3, active compounds read low 1.02 | S. cerevisiae deletion strains, locus YOR136W, strain idh2, active compounds read low 0.996 | S. cerevisiae deletion strains, locus YOR144C, strain elg1, active compounds read low 0.991 | S. cerevisiae deletion strains, locus YOR184W, strain ser1, active compounds read low 0.979 | S. cerevisiae deletion strains, locus YOR231W, strain MKK1, active compounds read low 0.995 | S. cerevisiae deletion strains, locus YOR265W, strain rbl2, active compounds read low 0.981 | S. cerevisiae deletion strains, locus YOR270C, strain vph1, active compounds read low 0.97 | S. cerevisiae deletion strains, locus YOR290C, strain snf2, active compounds read low 0.943 | S. cerevisiae deletion strains, locus YOR316C, strain cot1, active compounds read low 0.971 | S. cerevisiae deletion strains, locus YPL051W, strain arl3, active compounds read low 0.995 | S. cerevisiae deletion strains, locus YPL078C, strain atp4, active compounds read low 0.99 | S. cerevisiae deletion strains, locus YPL106C, strain sse1, active compounds read low 0.914 | S. cerevisiae deletion strains, locus YPL240C, strain hsp82, active compounds read low 0.979 | S. cerevisiae deletion strains, locus YPL256C, strain CLN2, active compounds read low 0.954 | S. cerevisiae deletion strains, locus YPR119W, strain clb2, active compounds read low 0.978 | S. cerevisiae deletion strains, locus YPR141C, strain kar3, active compounds read low 0.973 | S. cerevisiae deletion strains, locus YPR163C, strain tif3, active compounds read low 0.981 | S. cerevisiae deletion strains, locus YPR167C, strain met16, active compounds read low 0.971 | S. cerevisiae deletion strains, strain wtn01, active compounds read low 0.981 | S. cerevisiae strains, strain wild type, active compounds read low 0.995
